A short description of test [1]: compounds binding Alexa647 anti-His antibody – biochemical, small-molecule microarray, 635 nm fluorescence, artefact control for SMM control protein annotation, primary screen (AID 1128).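 Further: score merges feature fluorescence with signal-to-noise for each printed compound spot.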 Particulars: higher = more signal.
Test [2] relates to Human papillomavirus type 1a E7 protein (residues 1-88). The test can be described thus: HPV1a E7 small-molecule binders, primary screen, biochemical, small-molecule microarray, residues 1-88, 635 nm (AID 1129). Particulars: small-molecule microarray binding, fluorescence 635 nm; higher = more signal.
In test [3] the target is Focal adhesion kinase 1 (Homo sapiens) (UniProt Q05397). The test can be described thus: PTK2 protein binding on printed compound slides – biochemical, small-molecule microarray, 635/667 nm fluorescence, BSA, DTT, primary screen (AID 1130).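 Further: composite of spot emission at 667 nm and signal to noise over triplicate slides.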 Particulars: 635 nm fluorescence, higher = more signal.
Test [4] concerns Fibrinogen (Alexa647-labelled). The test is described as follows: Alexa647-fibrinogen binding to printed small molecules – biochemical, small-molecule microarray, 635/667 nm fluorescence, artefact control for SMM control-protein annotation, profiling panel (AID 1131).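 Further: z-score merges 667 nm fluorescence with per-spot signal-to-noise over triplicate slides.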 Particulars: fibrinogen-A647 binding fluorescence, higher = more signal.
The target in test [5] is Follistatin (Homo sapiens) (UniProt P19883). The test can be described thus: FST protein binding to printed compounds – biochemical, small-molecule microarray, 635/667 nm fluorescence, primary screen (AID 1132). Conditions: 635 nm fluorescence, higher = more signal.
Test [6] concerns the target Fibroblast growth factor 2 (Homo sapiens) (UniProt P09038). The test can be described thus: basic fibroblast growth factor binding to printed compounds – biochemical, small-molecule microarray, 635/667 nm fluorescence, primary screen (AID 1133). Conditions: FGF2, fluorescence 635/667, higher = more signal.
Test [7] is described as follows: JC-1 mitochondrial potential readout, lung cancer cells – cell-based, A549, JC-1 fluorescence, basal, 24 h, 100 nL, profiling panel (AID 1138).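 Further: A549 lung adenocarcinoma cells under basal conditions with no added stimulus; test concentration not given here.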 Conditions: higher = more signal.
In the next test the test system is Lefty1. The test can be described thus: Lefty1 protein binding to printed compounds – biochemical, small-molecule microarray, 635/667 nm fluorescence, primary screen (AID 1139). Particulars: fluorescence 635/667, higher = more signal.
Test [8] relates to wheat germ agglutinin (Triticum aestivum), Alexa647-labelled. The test can be described thus: Alexa647-WGA lectin binding to printed small molecules – biochemical, small-molecule microarray, 635/667 nm fluorescence, artefact control for SMM control-protein annotation, profiling panel (AID 1140).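 Further: score merges 667 nm feature emission with signal to noise over triplicate slides.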 Conditions: WGA-A647 binding, 635 nm fluorescence, higher = more signal.
The target in test [9] is Luciferin 4-monooxygenase (Photinus pyralis) (UniProt P08659). The test can be described thus: inhibition of purified Photinus pyralis luciferase – biochemical, luminescence, purified enzyme, 2006 set, primary screen (AID 1141).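 Further: cell-free assay with purified firefly luciferase at 100 ng per well in PBS; test concentration not given here.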 Particulars: purified firefly luciferase, SteadyGlo luminescence, 30 min; higher = more signal, called active from +8 up or from −8 down.

The source made the active and inactive calls.

Luciferin 4-monooxygenase (Photinus pyralis), sequence (P08659 whole entry, looked up): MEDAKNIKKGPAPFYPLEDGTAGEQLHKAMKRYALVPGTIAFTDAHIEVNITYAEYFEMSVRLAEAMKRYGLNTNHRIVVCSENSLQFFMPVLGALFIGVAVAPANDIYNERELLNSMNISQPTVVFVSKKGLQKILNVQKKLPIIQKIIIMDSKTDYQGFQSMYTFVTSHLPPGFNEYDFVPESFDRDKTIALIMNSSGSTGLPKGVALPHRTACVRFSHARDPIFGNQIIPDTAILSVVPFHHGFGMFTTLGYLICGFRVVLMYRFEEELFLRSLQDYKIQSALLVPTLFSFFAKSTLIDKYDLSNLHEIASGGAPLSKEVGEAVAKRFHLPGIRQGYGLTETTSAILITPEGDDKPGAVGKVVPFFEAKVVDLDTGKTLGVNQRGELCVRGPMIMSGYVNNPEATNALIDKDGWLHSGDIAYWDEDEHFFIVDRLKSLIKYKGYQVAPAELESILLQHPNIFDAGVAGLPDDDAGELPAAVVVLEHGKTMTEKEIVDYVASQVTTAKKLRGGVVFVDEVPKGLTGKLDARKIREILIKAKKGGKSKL
Focal adhesion kinase 1 (Homo sapiens), sequence (Q05397 whole entry, looked up): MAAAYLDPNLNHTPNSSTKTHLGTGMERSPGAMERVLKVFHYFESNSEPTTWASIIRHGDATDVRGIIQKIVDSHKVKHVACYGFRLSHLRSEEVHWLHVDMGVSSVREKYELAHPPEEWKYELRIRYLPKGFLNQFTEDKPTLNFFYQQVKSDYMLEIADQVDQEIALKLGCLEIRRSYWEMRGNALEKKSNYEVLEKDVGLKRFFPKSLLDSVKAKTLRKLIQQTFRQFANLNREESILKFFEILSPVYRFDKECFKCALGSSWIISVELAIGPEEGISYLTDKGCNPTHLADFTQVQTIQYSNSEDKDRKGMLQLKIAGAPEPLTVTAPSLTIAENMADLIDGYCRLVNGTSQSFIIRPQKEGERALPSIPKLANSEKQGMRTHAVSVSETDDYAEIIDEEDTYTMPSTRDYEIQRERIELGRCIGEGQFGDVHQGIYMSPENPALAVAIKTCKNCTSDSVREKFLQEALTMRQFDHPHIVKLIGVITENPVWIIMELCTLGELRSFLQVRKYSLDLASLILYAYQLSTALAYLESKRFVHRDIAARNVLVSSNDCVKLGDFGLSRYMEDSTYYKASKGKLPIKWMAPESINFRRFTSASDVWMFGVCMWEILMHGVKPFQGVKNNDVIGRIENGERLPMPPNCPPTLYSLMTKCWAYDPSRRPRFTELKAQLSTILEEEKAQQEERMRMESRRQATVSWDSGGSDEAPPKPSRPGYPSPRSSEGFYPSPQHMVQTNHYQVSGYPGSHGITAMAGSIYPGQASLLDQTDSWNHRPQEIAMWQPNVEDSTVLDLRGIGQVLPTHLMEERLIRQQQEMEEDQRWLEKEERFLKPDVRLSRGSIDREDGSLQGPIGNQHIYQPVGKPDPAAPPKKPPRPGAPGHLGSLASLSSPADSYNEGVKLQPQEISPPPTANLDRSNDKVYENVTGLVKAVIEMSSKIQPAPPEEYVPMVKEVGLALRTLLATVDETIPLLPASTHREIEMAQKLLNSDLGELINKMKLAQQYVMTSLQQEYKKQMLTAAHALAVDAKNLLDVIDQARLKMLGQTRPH
Follistatin (Homo sapiens), sequence (P19883 whole entry, looked up): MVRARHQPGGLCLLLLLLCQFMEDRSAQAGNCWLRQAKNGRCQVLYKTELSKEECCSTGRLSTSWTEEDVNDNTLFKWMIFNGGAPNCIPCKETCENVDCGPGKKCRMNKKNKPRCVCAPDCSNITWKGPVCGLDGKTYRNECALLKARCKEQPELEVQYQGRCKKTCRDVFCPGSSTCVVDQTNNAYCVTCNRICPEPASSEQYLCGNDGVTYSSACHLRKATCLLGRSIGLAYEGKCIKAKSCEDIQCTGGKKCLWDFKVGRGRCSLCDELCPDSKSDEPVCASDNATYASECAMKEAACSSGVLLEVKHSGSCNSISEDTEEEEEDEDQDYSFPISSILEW
Fibroblast growth factor 2 (Homo sapiens), sequence (P09038 whole entry, looked up): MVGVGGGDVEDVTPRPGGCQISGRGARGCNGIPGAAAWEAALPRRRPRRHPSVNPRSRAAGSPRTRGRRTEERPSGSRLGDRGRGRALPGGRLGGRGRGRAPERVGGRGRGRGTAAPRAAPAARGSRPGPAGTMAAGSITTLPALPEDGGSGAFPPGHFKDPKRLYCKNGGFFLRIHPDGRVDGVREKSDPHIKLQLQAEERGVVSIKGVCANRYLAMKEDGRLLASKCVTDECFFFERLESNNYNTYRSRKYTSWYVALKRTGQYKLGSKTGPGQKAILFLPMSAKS

For the compound `CCCNC(=O)[C@@]1(C)c2ccccc2C(=O)N(c2ccc(C)cn2)[C@H]1c1ccc(CO)cc1`, the composite z-score is 0.0998 in [1]; -0.268 in test [2]; 0.23 in test [3]; -1.78 in test [4]; 0.169 in test [5]; -0.465 in test [6]. Moreover, the results for the composite z-score (in the test on Lefty1; in test [8]) were -0.0558 and -0.311, respectively. The z-score in test [7] was 0.672; in [9], -0.714 (inactive).

With `C=CCC(OC(C)=O)[C@@H]1[C@@H](N(Cc2ccc(-c3cccc(C(F)(F)F)c3)o2)C(=O)c2ccc(-c3ccccc3)cc2)c2cc(OCCCO)ccc2N1C(=O)Cc1ccc2ccccc2c1` (stereo not given in full), the composite z-score in test [1] is -0.0298; in test [2], -0.504; in test [3] it was 0.0827; in test [4] it was 0.229; in test [5] it was 0.438; in test [6] it was -0.482. In addition, the composite z-score with Lefty1 is -0.175; in [8], -0.0916. In addition, the values for the z-score in test [7] and in [9] were 0.0819 and 0.429 (inactive), respectively.

For the compound `C=CCC(OC(C)=O)[C@@H]1[C@@H](N(Cc2cc3ccccc3o2)C(=O)Cc2ccc(F)cc2)c2cc(OCCCO)ccc2N1C(=O)Cc1ccc2ccccc2c1` (stereo not given in full), the composite z-score in test [1] is -0.748; in test [2] it was -0.682; in test [3], -0.308; in test [4] it was 0.397; in test [5], 0.0648; in [6] it was -0.408. The composite z-score with Lefty1 is -0.0725; in test [8], -0.286. For the same compound, the z-score in test [7] was 1.75; in test [9] it was -0.826 (inactive).

With `COc1ccc([Si](C)(C)[C@H]2[C@H](CC(=O)N(CCO)Cc3ccccc3)O[C@@]3(C(=O)N(C)c4c(Br)cc(C)cc43)[C@@H]2C)cc1`, the composite z-score in test [1] was 1.19; in [2] it was 1.03; in [3] it was -0.0842; in test [4], -0.009; in test [5], 1.51; in test [6], 1.84. The composite z-score in the test with Lefty1 was 1.57; in [8], 0.61. Also, the z-score in [7] is -0.774; in test [9], -0.342 (inactive).

Turning to `CCCC[C@@H]1C[C@H]1[C@@H](NC(=O)c1cccs1)c1ccccc1C(F)(F)F`, the composite z-score in test [1] is 1.01; in test [2], 1.2; in test [3], -0.157; in [4], 0.982; in [5], -0.152; in test [6], 0.28. For the same compound, the composite z-score was -0.716 in the test on Lefty1 and 0.839 in test [8]. Further, the results for the z-score in test [7] and in [9] were 0.245 and 1.75 (inactive), respectively.

Turning to `CCOC(=O)C1=CC[C@@H](c2ccccc2)N(S(=O)(=O)c2ccc(C)cc2)[C@H]1c1ccccc1`, the composite z-score was 0.271 in [1]; 1.17 in [2]; 0.428 in test [3]; 0.915 in test [4]; -0.0842 in test [5]; -0.486 in [6]. The composite z-score is -0.381 with Lefty1 and 0.991 in test [8]. Moreover, the z-score in test [7] is 2.45; in [9], 1.16 (inactive).

On to `O=C1C[C@]2(c3ccc([N+](=O)[O-])cc3)C(=O)N(C3CC3)c3cc(CO)ccc3[C@H]2N1CC12CC3CC(CC(C3)C1)C2`, for which the composite z-score in [1] was -0.496; in [2], -0.336; in [3], -0.421; in test [4], -0.168; in test [5], -0.579; in [6] it was -0.364. The composite z-score in the test on Lefty1 is -1.5; in test [8] it was -0.456. The z-score in test [7] is -1.17; in [9], -0.124 (inactive).

As for `C=CCNC(=O)[C@@H]1[C@H]2C(=O)O[C@H](c3ccccc3)[C@H](c3ccccc3)N2[C@H](c2ccccc2OCCO)[C@@]12C(=O)N(C(=O)OCCOC)c1ccc(C#CC3(O)CCCCCC3)cc12`, the composite z-score stood at 0.713 in test [1]; 1.22 in test [2]; 0.894 in test [3]; 0.905 in test [4]; 1.34 in test [5]; 0.924 in test [6]. Moreover, the values for the composite z-score (with Lefty1; in test [8]) were 0.988 and 0.323, respectively. Besides, the z-score in [7] is -1.2; in [9], 0.558 (inactive).

On to `Cc1ccc(S[C@]2(C(=O)NCC(F)(F)F)CC(=O)N(Cc3cc(C(F)(F)F)cc(C(F)(F)F)c3)[C@@H]2c2ccc(CO)cc2I)cc1`, for which the composite z-score in test [1] was 0.214; in test [2], -0.698; in [3], -0.301; in test [4], -0.994; in [5] it was -0.887; in test [6] it was -0.91. Moreover, the values for the composite z-score (in the test with Lefty1; in [8]) were -0.708 and -0.314, respectively. Moreover, the values for the z-score in test [7] and in test [9] were -1.01 and 1.5 (inactive), respectively.

Turning to `O=C1N(CCS(=O)(=O)c2ccccc2)c2ccccc2[C@H]2OC(c3ccc(OCCCO)cc3)=N[C@@]12Cc1ccccc1`, the composite z-score was determined as 2.15 in [1]; 0.936 in test [2]; 0.548 in test [3]; 0.587 in test [4]; 1.54 in test [5]; 1.75 in [6]. Moreover, the results for the composite z-score (in the test on Lefty1; in [8]) were 0.476 and 0.943, respectively. The z-score in test [7] is 1.08; in test [9], -8.53 (active).

Take `CCCCC=C[C@@H](NC(=O)OCc1ccccc1Cl)c1ccccc1`: the composite z-score in test [1] is 0.361; in test [2], 1.25; in [3], 0.128; in test [4], 0.979; in test [5] it was 1.19; in [6], -0.172. For the same compound, the composite z-score in the test on Lefty1 is 0.868; in test [8], 0.385. For the same compound, the results for the z-score in test [7] and in test [9] were -1.55 and 0.488 (inactive), respectively.

In the case of `O=C1O[C@@H](c2ccccc2)[C@@H](c2ccccc2)N2[C@@H](c3ccc(O)cc3)[C@]3(C(=O)Nc4ccc(C#CCCO)cc43)[C@@H](C(=O)N3CCN(c4ncccn4)CC3)[C@H]12`, the composite z-score in test [1] was 1.56; in [2] it was 1.14; in test [3], 0.165; in test [4], 0.512; in test [5] it was 1.37; in test [6] it was 1.68. Also, the composite z-score came out at 0.952 in the test with Lefty1 and 0.0869 in [8]. The results for the z-score in test [7] and in [9] were -1.25 and 0.764 (inactive), respectively.

As to `CCCC=C(CCC)[C@@H](NS(=O)(=O)CC12CCC(CC1=O)C2(C)C)c1ccc(C(=O)OC)cc1` (stereo not given in full), the composite z-score in [1] was 1.33; in test [2], 0.71; in test [3] it was 0.187; in [4], 0.0749; in test [5] it was 0.107; in [6] it was -0.056. For the same compound, the composite z-score amounted to 0.134 with Lefty1 and 0.301 in [8]. For the same compound, the z-score was 0.237 in test [7] and 2.15 (inactive) in test [9].

With `CN(C)C(=O)[C@@]1(Cc2ccccc2CN=[N+]=[N-])N=C(c2ccc(OCCCO)cc2)O[C@H]1c1ccccc1N=[N+]=[N-]`, the composite z-score is 2.09 in test [1]; 1.27 in test [2]; 0.801 in [3]; 0.983 in [4]; 0.711 in test [5]; -0.0088 in test [6]. The composite z-score in the test on Lefty1 is 0.627; in [8] it was 1.22. For the same compound, the z-score was -1.02 in [7] and -6.81 (inactive) in test [9].

Source of the values: PubChem BioAssay.
